Test results from the supplement of paper PMC13094657.
± gives the standard deviation of the averaged measurements.

Experiments:
MDA-MB-231 [1] = assay: cell viability relative to vehicle unstimulated control (fraction); higher = more viable cells; conditions: pre-treatment time: 18 h then 24 h IFNg/TNF
MDA-MB-231 [2] = assay: kynurenine production, fold change vs DMSO IFNg/TNF control; higher = more kynurenine produced (less inhibition); conditions: pre-treatment time: 18 h then 24 h IFNg/TNF
How it was run: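 In 96-well plates, MDA-MB-231 cells (7 × 10^4/well) were given 24 h to settle, pre-treated for 18 h with each natural product in 0.1% DMSO, and stimulated for 24 h with IFNγ (1 U/ml) and TNF (6.25 ng/ml) at 37°C. Supernatants were processed with trichloroacetic acid and p-dimethylaminobenzaldehyde and read at 492 nm against 0–100 μM standards. In the first screening round, kynurenine production, as fold change over same-plate cytokine-stimulated vehicle wells, was averaged over duplicate plates.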
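Wherever cell viability relative to vehicle unstimulated control is given: viability of the cells left after supernatant collection, read with Deep Blue dye added for 4 h, as absorbance at 570 nm minus 600 nm.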

| SMILES | cell viability (MDA-MB-231 [1]) | kynurenine production (MDA-MB-231 [2]) |
| --- | --- | --- |
| COC(=O)C1=CO[C@@H](O[C@@H]2O[C@H](CO)[C@@H](O)[C@H](O)[C@H]2O)[C@@H]2C(COC(C)=O)=C[C@H](O)[C@H]12 [Daphylloside] (compound dose: 10 uM) | 0.999 ± 0.062 | 0.888 ± 0.048 |
| O[C@@H]1[C@@H](O)[C@@H](OC/C=C/c2ccccc2)O[C@H](CO[C@@H]2OC[C@H](O)[C@H](O)[C@H]2O)[C@H]1O [Rosavin] (compound dose: 10 uM) | 1.003 ± 0.0045 | 0.882 ± 0.2 |
| C[C@@H]1O[C@@H](O[C@H]2[C@H](O[C@H]3CC[C@@]4(C)[C@@H](CC[C@]5(C)[C@@H]4CC=C4[C@@H]6CC(C)(C)CC[C@]6(C(=O)O[C@@H]6O[C@H](CO[C@@H]7O[C@H](CO)[C@@H](O)[C@H](O)[C@H]7O)[C@@H](O)[C@H](O)[C@H]6O)CC[C@]45C)[C@]3(C)CO)OC[C@H](O)[C@@H]2O)[C@H](O)[C@H](O[C@@H]2O[C@H](CO)[C@@H](O)[C@H](O)[C@H]2O)[C@H]1O [Macranthoidin A] (compound dose: 10 uM) | 0.901 ± 0.011 | 1.08 ± 0.014 |
| C[C@H]1[C@H](C)CC[C@]2(C(=O)O)CC[C@]3(C)C(=CC[C@@H]4[C@@]5(C)CC[C@H](O)C(C)(C)[C@@H]5CC[C@]43C)[C@H]12 [3-Epiursolic Acid] (compound dose: 10 uM) | 1.02 ± 0.045 | 0.649 ± 0.08 |
| CC(/C=C/C=C(\C)C(=O)O[C@@H]1O[C@H](CO)[C@@H](O)[C@H](O)[C@H]1O)=C\C=C\C=C(C)\C=C\C=C(/C)C(=O)O[C@@H]1O[C@H](CO[C@@H]2O[C@H](CO)[C@@H](O)[C@H](O)[C@H]2O)[C@@H](O)[C@H](O)[C@H]1O [Crocin II] (compound dose: 10 uM) | 0.987 ± 0.09 | 0.907 ± 0.13 |
| C[C@@H]1CC[C@H]2[C@@H](C)C(=O)O[C@@H]3O[C@@]4(C)CC[C@@H]1[C@]32O4 [Deoxyartemisinin] (compound dose: 10 uM) | 1.28 ± 0.3 | 0.8521 ± 0.0034 |
| CC1CCC(C(C)C)C(O)C1 [(1R,2S,5R)-(-)-menthol] (compound dose: 10 uM) | 0.935 ± 0.035 | 0.806 ± 0.069 |
| C/C=C(/C)C(=O)O[C@H]1C(C)=C[C@]23C(=O)[C@@H](C=C4COC(C)(C)O[C@H]4[C@]12O)[C@H]1[C@@H](C[C@H]3C)C1(C)C [Ingenol-5,20-acetonide-3-O-angelate] (compound dose: 10 uM) | 0.971 ± 0.025 | 0.918 ± 0.23 |
| C=C(C)[C@@H]1CC[C@]2(C(=O)O)CC[C@]3(C)[C@H](CC[C@@H]4[C@@]5(C)CCC(=O)C(C)(C)[C@@H]5CC[C@]43C)[C@@H]12 [Betulonic acid] (compound dose: 10 uM) | 0.836 ± 0.033 | 0.785 ± 0.074 |
| CC1(C)C(O[C@@H]2OC[C@@H](O)[C@H](O)[C@H]2O)CC[C@]23CC24CC[C@]2(C)[C@@H]([C@@]5(C)CC[C@@H](C(C)(C)O)O5)[C@H](O)C[C@@]2(C)C4C[C@@H](O[C@@H]2O[C@H](CO)[C@@H](O)[C@H](O)[C@H]2O)C13 (some centres undefined) [Astragaloside IV] (compound dose: 10 uM) | 1.05 ± 0.022 | 0.878 ± 0.068 |
| C[C@@H]1CC[C@]2(C(=O)O[C@@H]3O[C@H](CO)[C@@H](O)[C@H](O)[C@H]3O)CC[C@]3(C)C(=CC[C@@H]4[C@@]5(C)C[C@@H](O)[C@H](O)C(C)(C)[C@@H]5CC[C@]43C)[C@@H]2[C@]1(C)O [Rosamultin] (compound dose: 10 uM) | 1 ± 0.077 | 1.09 ± 0.26 |
| C=C1C=CC(C(C)C)CC1 (stereo not drawn) [β-Phellandrene] (compound dose: 10 uM) | 0.99 ± 0.038 | 0.832 ± 0.18 |
| C=C1C[C@@]2(O)O[C@@]3(C[C@H]2C(C)C)[C@@H](C)CC[C@@H]13 [Curcumol] (compound dose: 10 uM) | 0.997 ± 0.034 | 0.833 ± 0.1 |
| CCCCCCCCCC(=O)O[C@@H]1[C@@H](C)[C@@]2(O)[C@@H](C=C(COC(=O)Cc3ccc(O)c(OC)c3)C[C@]3(O)C(=O)C(C)=C[C@@H]23)[C@@H]2C(C)(C)[C@]12OC(=O)CCCCCCCCC [Phorbol 12,13-didecanoate 20-homovanillate] (compound dose: 10 uM) | 1 ± 0.024 | 0.74 ± 0.024 |
| CC1(C)CCC[C@](C)([C@H]2CC[C@]3(C)[C@@H]2[C@H](O)C[C@@H]2[C@@]4(C)CC[C@H](O)C(C)(C)[C@@H]4[C@@H](O)C[C@]23C)O1 [Panaxatriol] (compound dose: 10 uM) | 0.926 ± 0.025 | 0.846 ± 0.073 |
| CC(CC(=O)C[C@@H](C)[C@H]1CC(=O)[C@@]2(C)C3=C(C(=O)C[C@]12C)[C@@]1(C)CC[C@H](O)C(C)(C)[C@@H]1C[C@@H]3O)C(=O)O (some centres undefined) [Ganoderic acid B] (compound dose: 10 uM) | 0.95 ± 0.032 | 0.774 ± 0.18 |

| SMILES | cell viability (MDA-MB-231 [1]) | kynurenine production (MDA-MB-231 [2]) |
| --- | --- | --- |
| CC(=O)OCc1cocc2c(C=O)ccc1-2 [Baldrinal] (compound dose: 10 uM) | 1.006 ± 0.006 | 0.785 ± 0.064 |
| C[C@H]1O[C@@H](O[C@H]2CC[C@@]3(C)[C@@H](CC[C@]4(C)[C@@H]3C=CC3=C5CC(C)(C)CC[C@]5(CO)[C@H](O)C[C@]34C)[C@]2(C)CO)[C@H](O)[C@@H](O[C@@H]2O[C@H](CO)[C@@H](O)[C@H](O)[C@H]2O)[C@H]1O [Saikosaponin B2] (compound dose: 10 uM) | 1.047 ± 0.0068 | 0.739 ± 0.04 |
| CC(C)=CCC[C@@](C)(O)[C@H]1CC[C@]2(C)[C@@H]1[C@H](O)C[C@@H]1[C@@]3(C)C[C@@H](O)[C@H](O[C@@H]4O[C@H](CO)[C@@H](O)[C@H](O)[C@H]4O[C@@H]4O[C@H](CO)[C@@H](O)[C@H](O)[C@H]4O)C(C)(C)[C@@H]3CC[C@]12C [Gypenoside LI] (compound dose: 10 uM) | 0.936 ± 0.084 | 0.724 ± 0.1 |
| C[C@]12C[C@@H](O)[C@@H]3C[C@@]1(O[C@@H]1O[C@H](CO)[C@@H](O)[C@H](O)[C@H]1O)[C@@]3(COC(=O)c1ccccc1)C(=O)O2 [Albiflorin] (compound dose: 10 uM) | 0.963 ± 0.031 | 0.908 ± 0.031 |
| CC(C)=CCC[C@](C)(O[C@@H]1O[C@H](CO[C@@H]2O[C@@H](CO)[C@H](O)[C@H]2O)[C@@H](O)[C@H](O)[C@H]1O)[C@H]1CC[C@]2(C)[C@@H]1[C@H](O)C[C@@H]1[C@@]3(C)CC[C@H](O[C@@H]4O[C@H](CO)[C@@H](O)[C@H](O)[C@H]4O[C@@H]4O[C@H](CO)[C@@H](O)[C@H](O)[C@H]4O)C(C)(C)[C@@H]3CC[C@]12C [Ginsenoside Rc] (compound dose: 10 uM) | 0.9496 ± 0.0049 | 0.744 ± 0.044 |
| O=C(O)C1=CO[C@@H](O[C@@H]2O[C@H](CO)[C@@H](O)[C@H](O)[C@H]2O)[C@@H]2C(CO)=CC[C@H]12 [Geniposidic acid] (compound dose: 10 uM) | 1.02 ± 0.015 | 0.715 ± 0.065 |
| O=c1c(-c2ccc(O)cc2)coc2c([C@@H]3O[C@H](CO)[C@@H](O)[C@H](O)[C@H]3O)c(O)ccc12 [Puerarin] (compound dose: 10 uM) | 0.944 ± 0.027 | 0.927 ± 0.033 |
| C/C1=C\CC[C@]23O[C@H]2[C@@H](OC3=O)c2c(C)coc2C1 [Linderane] (compound dose: 10 uM) | 0.985 ± 0.032 | 0.942 ± 0.096 |
| CC(C)=CCCC(C)(OC1OC(CO)C(O)C(O)C1O)C1CCC2(C)C1C(O)CC1C3(C)CC(O)C(OC4OC(CO)C(O)C(O)C4OC4OC(CO)C(O)C(O)C4O)C(C)(C)C3CCC12C (centres undefined) [Gypenoside XLVI] (compound dose: 10 uM) | 1.03 ± 0.27 | 0.812 ± 0.16 |
| C[C@H](CC[C@@H](O[C@@H]1O[C@H](CO[C@@H]2O[C@H](CO)[C@@H](O)[C@H](O)[C@H]2O)[C@@H](O)[C@H](O)[C@H]1O[C@@H]1O[C@H](CO)[C@@H](O)[C@H](O)[C@H]1O)C(C)(C)O)[C@H]1CC[C@@]2(C)[C@@H]3CC=C4[C@@H](CC[C@H](O[C@@H]5O[C@H](CO[C@@H]6O[C@H](CO)[C@@H](O)[C@H](O)[C@H]6O)[C@@H](O)[C@H](O)[C@H]5O)C4(C)C)[C@]3(C)[C@H](O)C[C@]12C [Mogroside V] (compound dose: 10 uM) | 0.989 ± 0.021 | 0.968 ± 0.19 |
| CC1(C)CC[C@]2(C(=O)O[C@@H]3O[C@H](CO)[C@@H](O)[C@H](O)[C@H]3O)CC[C@]3(C)C(=CC[C@@H]4[C@@]5(C)CC[C@H](O[C@@H]6O[C@H](C(=O)O)[C@@H](O)[C@H](O)[C@H]6O[C@H]6OC[C@@H](O)[C@H](O)[C@H]6O)C(C)(C)[C@@H]5CC[C@]43C)[C@@H]2C1 [Pseudoginsenoside RT1] (compound dose: 10 uM) | 0.9758 ± 0.0023 | 0.988 ± 0.14 |
| CC(C)=CCC/C(C)=C/CC/C(C)=C/CO [Farnesol] (compound dose: 10 uM) | 0.994 ± 0.062 | 0.939 ± 0.2 |
| COc1cc2c(cc1O)C(Cc1ccc(O)cc1)NCC2 (centres undefined) [Coclaurine] (compound dose: 10 uM) | 0.988 ± 0.044 | 1.04 ± 0.062 |
| CC(C)(O)[C@H]1CC[C@@](C)([C@H]2CC[C@]3(C)[C@@H]2[C@H](O)C[C@@H]2[C@@]4(C)CC[C@H](O)C(C)(C)[C@@H]4[C@@H](O[C@@H]4O[C@H](CO)[C@@H](O)[C@H](O)[C@H]4O)C[C@]23C)O1 [Pseudoginsenoside RT5] (compound dose: 10 uM) | 0.987 ± 0.016 | 0.865 ± 0.21 |
| C/C=C(/C)C(=O)O[C@H]1C(C)=C[C@]23C(=O)[C@@H](C=C(CO)[C@@H](O)[C@]12O)[C@H]1[C@@H](C[C@H]3C)C1(C)C [Ingenol Mebutate] (compound dose: 10 uM) | 1.01 ± 0.026 | 0.691 ± 0.18 |
| C=C1C(=O)O[C@H]2C1CC[C@@](C)(O)C13C=CC(C)(C21)C1(C3)C(=O)O[C@@H]2C3C(C)=CCC3[C@](C)(O)[C@H](OC(C)=O)CC21 (some centres undefined) [Handelin] (compound dose: 10 uM) | 0.83 ± 0.29 | 0.709 ± 0.3 |
